Experiment [1] can be described thus: qHTS to identify inhibitors of the type 1 interferon - major histocompatibility complex class I in skeletal muscle: primary screen against the NCATS LOPAC collection (AID 1347405).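 Further: human myoblasts with HiBiT tag on endogenous HLA-B stimulated by IFN-beta; lytic HiBiT luminescence reporting HLA-B protein level.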 Further: potency means the concentration at half of the fitted maximal effect. A digest of the protocol:
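HLA-B HiBiT myoblasts, IFN-b 4 ng/ml, dexamethasone-free medium; compounds 7-pt 1:4.3 titration, top 46 uM final; 24 h at 37 C; Nano-Glo HiBiT lytic reagent, 10 min RT, luminescence.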

A short description of experiment [2]: qHTS for inhibitors of adenylyl cyclases using a fission yeast platform: a pilot screen against the NCATS LOPAC library (AID 1347410). A digest of the protocol:
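Read-out: fbp1-GFP fluorescence by laser scanning cytometry (488 nm laser), a gain of signal when AC/cAMP-PKA signalling is inhibited. Strain CHP2027 expressing AC9, GNAS and PDE4D2; compounds at up to 57 µM; 18 h, 30C.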

Experiment [3] in a line: Validation qHTS assay for inhibitors of Activation Induced Cytidine Deaminase (AID): UDG Counterscreen signal (AID 1347427). A digest of the protocol: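 Fluorescence at 560 nm excitation, 665 nm emission reports UDG signal after 250 mM NaOH (2x) addition and 30 min. Enzymes (AID 1 uM, UDG 2 U/mL, at 4/3x) preincubated 10 min with compound, then 4 h with 4x 250 nM DJC20/DJC23 substrate at room temperature.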

The nature of experiment [4]: Primary qHTS for inhibitors of La Crosse Virus (LACV) - induced cell death in SH-SY5Y cells (AID 1508616).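 Further: top concentration of the series differs between compounds; higher means more rescue of cells from virus-induced death.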 A digest of the protocol:
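Cytopathicity rescue screen: compounds pinned onto SH-SY5Y cells, which are then infected with LACV (MOI 0.01) and held 6 days at 37C. Percent activity is scaled between infected DMSO control and uninfected DMSO control.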

Experiment [5] concerns the target Calcium and integrin-binding protein 1 (Homo sapiens) (UniProt Q99828). Kind of experiment: Validation qHTS for Identification of Calcium Integrin Binding protein 1 (CIB1) Competitor (AID 1508618). A digest of the protocol: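 CIB1-GST (1 uM final) in 5 mM HEPES pH 7.4, 125 mM NaCl, 5 mM CaCl2, 0.01% Tween20 was preincubated 15 min at room temperature with compound (up to 114 uM), then FITC-alphaIIb peptide (100 nM) added for 15 min; fluorescence polarization read.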

Experiment [6] is described as follows: Primary qHTS for small molecule stabilizers of the endoplasmic reticulum resident proteome: Secreted ER Calcium Modulated Protein (SERCaMP) assay (AID 1508630). The method in brief: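 The SH-SY5Y reporter protocol was run at 3 concentrations up to 38.3 uM (primary) or 11 concentrations (follow-up): 16 h compound, 100 nM thapsigargin for 4 h, then extracellular luciferase luminescence.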

The next experiment has as its target Papain (Carica papaya) (UniProt P00784). Kind of experiment: Primary qHTS assay for inhibitors of the protease papain (AID 1645873).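 Further: papain turnover of Z-FR-AMC read as the AMC fluorescence gain over 10 min.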 Further: potency means the concentration at half of the fitted maximal effect.
Experiment [7] concerns the target Single-stranded DNA cytosine deaminase (Homo sapiens) (UniProt Q9GZX7). Kind of experiment: Validation qHTS assay for inhibitors of Activation Induced Cytidine Deaminase (AID): AID signal (AID 1347429). The method in brief: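 AID+UDG coupled FRET deamination; cpds up to 114 uM final; DJC20/DJC23 substrate, 4 hr RT; NaOH stop, 30 min RT; read Ex 540/Em 590.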
Experiment [8] in a line: Confirmatory qHTS for small molecule stabilizers of the endoplasmic reticulum resident proteome: Secreted ER Calcium Modulated Protein (SERCaMP) assay (AID 1508628). Further: nearly all actives have a fitted effect of over 40% in size. Further: potency means the concentration at half of the fitted maximal effect. A digest of the protocol:
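GLuc-SERCaMP-expressing SH-SY5Y cells, pretreated 16 h with compound, are challenged with thapsigargin to empty ER calcium stores; after 4 h, coelenterazine is added directly to the medium and luminescence is imaged.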

The nature of experiment [9]: Counterscreen qHTS for small molecule stabilizers of the endoplasmic reticulum resident proteome: GLuc-NoTag assay (AID 1508627). Further: series mostly up to about 76 µM. The method in brief: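 Secreted GLuc lacking the SERCaMP modification is measured in SH-SY5Y cells exposed to compound for 19 h and then to thapsigargin (100 nM, 4 h) to deplete ER calcium; hits retested at 11 concentrations, up to 76.6 uM.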

Experiment [10] in a line: qHTS to identify inhibitors of the type 1 interferon - major histocompatibility complex class I in skeletal muscle: primary screen against the NCATS Mechanism Interrogation Plate v5.0 (MIPE) Libary (AID 1347411). Further: nearly all actives have a fitted effect of over 65% in size. A digest of the protocol: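 HLA-B HiBit myoblasts, dexamethasone-free medium + 4 ng/ml IFN-b, 24 h compound, 11-pt 1:3 from 46 uM final. Readout: Nano-Glo HiBiT lytic luminescence after 10 min lysis, RT.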

Molecules are shown by their SMILES. Unmarked numbers belong to inactive results. Records with an inconclusive call do not appear. Active and inactive are the calls of the source. The call rests on the fitted dose curve; in most records, active means well fitted curve in the direction sought with a large enough effect; inconclusive means small, poorly fitted or top-dose-only effect, or another doubt; inactive means no such curve, though single readings can be large; an effect the other way counts as inactive or inconclusive.

Papain (Carica papaya), sequence (P00784 whole entry, looked up): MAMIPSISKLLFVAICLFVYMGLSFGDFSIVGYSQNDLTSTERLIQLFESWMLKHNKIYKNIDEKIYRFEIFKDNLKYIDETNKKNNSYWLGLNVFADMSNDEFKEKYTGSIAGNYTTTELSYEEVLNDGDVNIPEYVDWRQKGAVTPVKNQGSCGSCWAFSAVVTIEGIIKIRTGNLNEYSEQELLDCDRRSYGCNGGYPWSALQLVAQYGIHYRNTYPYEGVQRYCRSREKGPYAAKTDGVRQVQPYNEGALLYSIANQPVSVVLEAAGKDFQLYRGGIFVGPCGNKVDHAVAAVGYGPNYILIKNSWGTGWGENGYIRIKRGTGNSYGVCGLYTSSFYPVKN
Calcium and integrin-binding protein 1 (Homo sapiens), sequence (Q99828 whole entry, looked up): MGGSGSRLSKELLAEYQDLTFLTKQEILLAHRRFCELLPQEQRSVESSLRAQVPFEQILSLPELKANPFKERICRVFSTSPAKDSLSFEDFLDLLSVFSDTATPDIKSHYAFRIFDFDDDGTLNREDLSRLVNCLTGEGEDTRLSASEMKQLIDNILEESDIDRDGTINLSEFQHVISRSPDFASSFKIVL
Single-stranded DNA cytosine deaminase (Homo sapiens), sequence (Q9GZX7 whole entry, looked up): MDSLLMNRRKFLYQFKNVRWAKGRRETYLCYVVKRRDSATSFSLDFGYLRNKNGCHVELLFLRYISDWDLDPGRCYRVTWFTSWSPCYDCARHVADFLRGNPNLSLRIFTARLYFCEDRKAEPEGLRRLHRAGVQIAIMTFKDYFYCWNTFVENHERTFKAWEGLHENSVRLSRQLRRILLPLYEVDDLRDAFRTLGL

On to `Nc1ncnc2c1nc(Br)n2C1OC2COP(=O)(O)O[C@@H]2C1O` (some centres undefined), for which the Potency result (in [1]; in experiment [3]; in experiment [4]; in experiment [5]; in experiment [6]; with Papain (Carica papaya)) was “inactive” each time. In [2], the call was inactive.
On to `NCCS(=O)O`, for which the Potency result (in experiment [1]; in experiment [3]; in [7]; in experiment [5]; in experiment [6]; with Papain (Carica papaya)) was “inactive” each time. Further, the result in experiment [2] was inactive.
In the case of `CCN(c1nc(N)c(C(=O)N=C(N)N)nc1Cl)C(C)C`, the Potency result (in experiment [1]; in experiment [3]; in experiment [7]; in experiment [5]; in the experiment with Papain (Carica papaya)) was “inactive” each time. Moreover, the compound was classed as inactive in experiment [2].
With `Nc1nc2c(cnn2CCc2ccccc2)c2nc(-c3ccco3)nn12`, the Potency result in experiment [1], in experiment [3], in [7] and in experiment [6] was “inactive” in each case. In experiment [2], the call was inactive.
As for `O=C1Cc2c([nH]c3ccc(Br)cc23)-c2ccccc2N1`, the Potency in experiment [1] is 12.6 µM (active). Further, in experiment [2], the outcome was inactive. Further, the Potency entry (in experiment [3]; in experiment [7]; in experiment [6]; with Papain (Carica papaya)) was “inactive” each time.
For the compound `O=C(OCCN1CCOCC1)C1(c2ccccc2)CCCCC1`, the Potency entry (in [1]; in experiment [3]; in [7]; in [5]; in [6]; in the experiment with Papain (Carica papaya)) was “inactive” in each case. The compound was classed as inactive in experiment [2].
As for `CCc1ccc2c(-c3cccc(Cl)c3)nc(=O)n(CC)c2n1`, the Potency entry (in experiment [1]; in experiment [3]; in [7]; in [5]; with Papain (Carica papaya)) was “inactive” throughout. Further, the result in experiment [2] was inactive.
With `N#Cc1cc2nc(O)c(O)nc2cc1[N+](=O)[O-]`, the Potency entry in [1], in experiment [3], in experiment [7] and in experiment [6] was “inactive” in each case. The compound was called inactive in experiment [2].
Take `COc1ccc(NC(=O)c2ccc(-c3ccc(-c4noc(C)n4)cc3C)cc2)cc1N1CCN(C)CC1`: the Potency in experiment [1] is 25.1 µM (active). Besides, the result in experiment [2] was inactive. Also, the Potency result (in [3]; in experiment [7]; in [6]; with Papain (Carica papaya)) was “inactive” in each case.
On to `C[C@](Cc1ccc(O)c(O)c1)(NN)C(=O)O`, for which the Potency entry (in experiment [1]; in experiment [3]; in [7]; with Papain (Carica papaya)) was “inactive” each time. In addition, in [2], the call was inactive.
For the compound `CN1CCc2cc(Cl)c(O)cc2[C@@H](c2ccccc2)C1`, the Potency entry in experiment [1], in experiment [3], in [4], in experiment [5], in experiment [8] and in experiment [6] was “inactive” in each case. The outcome in [2] was inactive.
On to `CN(C)CCC(c1ccc(Br)cc1)c1ccccn1` (centres undefined), for which the Potency entry (in experiment [1]; in experiment [3]; in experiment [7]; in experiment [6]; with Papain (Carica papaya)) was “inactive” throughout. In experiment [2], the outcome was inactive.
In the case of `CN1CCN(c2nc3cc(C(F)(F)F)ccc3n3cccc23)CC1`, the Potency result (in experiment [1]; in experiment [3]; in experiment [7]; with Papain (Carica papaya)) was “inactive” in each case. The outcome in experiment [2] was inactive.
With `CSC(N)=NCCC[C@H](N)C(=O)O`, the Potency result (in experiment [1]; in experiment [3]; in experiment [7]; in [5]; in experiment [6]; with Papain (Carica papaya)) was “inactive” throughout. Moreover, the call in experiment [2] was inactive.
As for `NCC(O)c1ccc(O)c(O)c1` (centres undefined), the Potency entry in experiment [1], in experiment [3], in [7] and in experiment [6] was “inactive” throughout. Further, the compound was classed as inactive in [2].
Consider `OC1(c2ccc(Cl)cc2)CCN(Cc2c[nH]c3ccccc23)CC1`, for which the Potency entry (in experiment [1]; in [3]; in [7]; in experiment [5]; in [6]; with Papain (Carica papaya)) was “inactive” throughout. In addition, the compound was called inactive in experiment [2].
As for `c1ccc(CN2CCC3(CCCc4ccccc43)CC2)cc1`, the Potency result (in [1]; in [3]; in experiment [7]; in experiment [5]; in experiment [6]; with Papain (Carica papaya)) was “inactive” in each case. In [2], the compound was called inactive.
Consider `OC[C@H]1NC[C@@H](O)[C@@H]1O`, for which the Potency result (in [1]; in experiment [3]; in experiment [7]; in [6]; with Papain (Carica papaya)) was “inactive” each time. The call in experiment [2] was inactive.
Take `O=c1cc(O)cc(/C=C/c2ccc(O)c(O)c2)o1`: the Potency entry in experiment [1], in experiment [7] and in experiment [5] was “inactive” each time. In addition, in [2], the outcome was inactive. Further, in experiment [8], the Potency was 20 µM (active).
With `Nc1nc2[nH]c(=O)cnc2c(=O)[nH]1`, the Potency entry (in experiment [1]; in experiment [3]; in [4]; in [5]; with Papain (Carica papaya)) was “inactive” in each case. In experiment [2], the call was inactive.
As for `CCCCCCCCCCC/C=C\C(C)(C)/C=C\CCCC(=O)O`, the Potency entry (in [1]; in [3]; in [4]; in experiment [6]; with Papain (Carica papaya)) was “inactive” in each case. In addition, in [2], the result was inactive.
With `O=C(O)CCC/C=C\C[C@@H]1[C@@H](/C=C/[C@H](O)C2Cc3ccccc3C2)[C@@H](F)C[C@@H]1O`, the Potency result (in [1]; in experiment [3]; in [4]; in experiment [5]; with Papain (Carica papaya)) was “inactive” in each case. In addition, the compound was classed as inactive in experiment [2].
Regarding `NCC(O)(CS(=O)(=O)O)c1ccc(Cl)cc1` (centres undefined), the Potency result (in experiment [1]; in experiment [3]; in experiment [5]; in [6]; in the experiment with Papain (Carica papaya)) was “inactive” in each case. In addition, the result in experiment [2] was inactive.
Turning to `O=C(O)c1cc(=O)cc(C(=O)O)[nH]1`, the Potency result (in [1]; in [3]; in experiment [4]; in the experiment with Papain (Carica papaya)) was “inactive” in each case. Further, the compound was called inactive in experiment [2].
As to `Oc1cc2c(cc1O)C(c1ccccc1)CNCC2` (centres undefined), the Potency entry (in experiment [1]; in experiment [3]; in [4]; in experiment [5]; in [6]; with Papain (Carica papaya)) was “inactive” each time. In addition, in experiment [2], the call was inactive.
`O=C(O)/C(=C/c1c(C(=O)O)[nH]c2cc(Cl)cc(Cl)c12)c1ccccc1`: the Potency entry in experiment [1], in experiment [3], in experiment [4] and in experiment [6] was “inactive” each time. Further, the result in [2] was inactive.
As for `O=S(=O)(c1cccc2c(Cl)cccc12)N1CCCNCC1`, the outcome in experiment [2] was inactive. For the same compound, the Potency result in experiment [3], in experiment [7], in experiment [4], in [5], in [9] and in experiment [8] was “inactive” in each case. Moreover, the Potency entry in the experiment with Papain (Carica papaya) was “inactive”.
As for `CCCCCCCCCCCCCCSCC(=O)O`, the Potency result (in experiment [1]; in experiment [3]; in experiment [4]; in [5]; in experiment [6]; in the experiment with Papain (Carica papaya)) was “inactive” each time. Moreover, the result in [2] was inactive.
For the compound `COc1cc(/C=C(\C#N)C(=O)Nc2nnc(C(F)(F)F)s2)ccc1OCc1ccc(C(F)(F)F)cc1C(F)(F)F`, the compound was classed as inactive in [2] and in experiment [10]. The Potency entry in experiment [3], in [4] and in [6] was “inactive” in each case.
Turning to `NC(=Nc1ccccc1)NC(=O)c1nc(Cl)c(N)nc1N`, in [2], the call was inactive. Further, the Potency result in experiment [3], in [7], in [4], in [5], in [9] and in experiment [8] was “inactive” in each case. In the experiment with Papain (Carica papaya), the Potency is 25.1 µM (active).
For `O=[N+]([O-])c1cccc2c(Br)[nH]nc12`, the Potency result (in experiment [1]; in experiment [3]; in [6]; with Papain (Carica papaya)) was “inactive” in each case. Also, in experiment [2], the call was inactive.

The record behind these values is PubChem BioAssay (NCATS).
